# According to PubChem BioAssay (NCI):
# Compounds without any hit were thinned out: in the full panel of roughly 79,000, 15% have a hit. A number with no mark means an inactive call. Calls of active or inactive are those of the source. No stated cut-off is given here; in the data, active means growth inhibition above about 70%; inactive means the rest. Where a SMILES comes first, the peptide text is derived from it. The star is where a group is joined. Cbz = O=C(OCc1ccccc1)*
# How the values were obtained:
# [1] = NCI Yeast Anticancer Drug Screen. Data for the rad50 strain (AID 155);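 further: 0% = growth of vehicle-only cultures of the same strain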; conditions: S. cerevisiae rad50 strain growth inhibition; at 50.0 µM; hits give high values
# Outline: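 Growth of the mutant yeast was measured after compound exposure and referenced to vehicle-treated cultures.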
# [2] = NCI Yeast Anticancer Drug Screen. Data for the mec2-1 strain (AID 157); conditions: S. cerevisiae mec2-1 strain, at 50.0 µM, hits give high values
# Outline: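 Growth inhibition is read against vehicle-treated controls after compound exposure of the mec2-1 yeast strain, which is defective in DNA damage repair or cell cycle control.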
# [3] = NCI Yeast Anticancer Drug Screen. Data for the sgs1 mgt1 strain (AID 161);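 further: 0% = growth of cultures given vehicle only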; conditions: S. cerevisiae sgs1 mgt1 strain, at 50.0 µM, hits give high values
# Outline: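 This yeast growth screen uses a strain with defined DNA-repair lesions; compound-treated growth is compared with vehicle-treated growth.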
# [4] = NCI Yeast Anticancer Drug Screen. Data for the cln2 rad14 strain (AID 165);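 further: 0% = growth equal to vehicle treated cultures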; conditions: S. cerevisiae cln2 rad14 strain, at 50.0 µM, hits give high values
# Outline: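 Growth inhibition, relative to vehicle-treated controls, is the read-out. The test organism is a yeast strain with defined genetic alterations, cln2 rad14.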
# [5] = NCI Yeast Anticancer Drug Screen. Data for the bub3 strain (AID 167); conditions: S. cerevisiae bub3 mutant strain, at 50.0 µM, hits give high values
# Outline: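 Whole-cell yeast assay. The mutant strain was incubated with compounds, and growth inhibition was determined by comparison with vehicle-treated cells.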
# [6] = NCI Yeast Anticancer Drug Screen. Data for the mlh1 rad18 strain (AID 175); conditions: S. cerevisiae mlh1 rad18 strain growth inhibition; at 50.0 µM; hits give high values
# Outline: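 Cells of a genetically altered yeast strain, deficient in DNA damage repair, were treated with compound. Their growth was then compared with that of vehicle-treated cultures to give inhibition.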
Structure (SMILES),growth inhibition [1],growth inhibition [2],growth inhibition [3],growth inhibition [4],growth inhibition [5],growth inhibition [6]
OCC1COC(c2ccc(Cl)cc2)O1 (stereo unspecified),-10.1%,-10.4%,-19.8%,-17.9%,-16.4%,-7.75%
C/C=C(/C=O)[C@@H]1CC2c3c(c4ccccc4n3[C@@H](O)C1)CCN2C (stereo partly specified),-5.45%,-17.6%,-4.4%,-1.1%,-33.2%,-16.6%
[B-]([C+]1CCCCC1)N1C=CC=CC1,1.2%,1.4%,15.7%,-4.75%,4.95%,-2.1%
CCCC(O)CN (stereo unspecified),-5.65%,18.2%,-12.7%,9.4%,-0.85%,24.9%
Cc1cc(C)c(C2CC(O)C(CO)O2)cc1C (stereo unspecified),-2%,-20.9%,-10.1%,14.1%,-3.35%,21.4%
O.O.[Cu+2].[Cu+2].[NH-]CCC(=O)[N-]C(Cc1cnc[nH]1)C(=O)O.[NH-]CCC(=O)[N-]C(Cc1cnc[nH]1)C(=O)O (stereo unspecified),-26.1%,5.8%,0.95%,31.8%,6.35%,11.8%
CCCCCCCC(N)C(=O)O (stereo unspecified),0%,-2.55%,2.25%,-26.2%,-10.1%,-12.9%
CCOC(=O)CC1NC(=O)CNC1=O (stereo unspecified),-9.2%,2.1%,5.3%,-5%,-1.65%,-13.2%
O=C(NC(Cc1ccccc1)C(=O)N1CCCC1C(=O)O)OCc1ccccc1 (stereo not drawn) (Cbz-Phe-Pro-OH; configuration not given here),7.75%,2.55%,-7.05%,-13.9%,-1.75%,5.05%
C/C=C/Sc1ccccc1C(=O)O,-14.3%,-19.4%,-9.55%,-18.9%,-22.6%,-34%
CC(C(O)c1ccccn1)[N+](=O)[O-] (stereo unspecified),-11.4%,1.55%,-7.1%,-21.1%,-10.7%,-3.4%
COc1ccc(N=C2S/C(=N\C(=Nc3ccccc3)SCc3ccccc3)N(c3ccccc3)C2=Nc2ccc(OC)cc2)cc1,-4.55%,-5.85%,-8.25%,4.05%,-6.8%,5.25%
CCOC(=O)C(=CNc1cc(OC)cc2cccnc12)C(=O)OCC,-12.8%,4.1%,0.15%,18.8%,16.1%,-11.4%
CC1NC(=O)OC1C(C)(C)C (stereo unspecified),6.95%,-2.8%,-0.75%,-19.1%,-5.4%,-4.55%
CCCCCCCCCCCCCC(=O)OCCCC,-25.6%,-54.4%,-59.1%,-143%,-52%,-7.35%
O=C(Oc1ccccc1OC(=O)c1ccc(Cl)cc1)c1ccc(Cl)cc1,3.15%,6.4%,12.7%,6.7%,-2.65%,8.6%
CCOC(=O)c1ccc(NC(=O)Nc2cccc(Cl)c2)cc1,-4.2%,34.5%,50%,-17.9%,25.4%,23.9%
CCOC(=O)C(=CNc1ccc2c(c1)OCO2)C(=O)OCC,4.95%,-11.2%,28.2%,4.65%,49.4%,14.8%
CC(C)(C)n1nnnc1N,-8.55%,-7.55%,6%,-0.05%,11.1%,-20.9%
O=C1c2ccccc2C(=O)c2cc(Br)ccc21,-6.75%,-21.6%,12.4%,-110%,-16.2%,0.2%
O=C(CNc1ccccn1)Nn1cnc2ccc(S(=O)(=O)Nc3ccccn3)cc2c1=O,32.2%,28%,39.4%,-1.1%,25.6%,22.6%

Structure (SMILES),growth inhibition [1],growth inhibition [2],growth inhibition [3],growth inhibition [4],growth inhibition [5],growth inhibition [6]
C/C(CC(=O)Nc1ccccc1[N+](=O)[O-])=N\NC(N)=O,14.1%,-15.8%,-18.1%,27.4%,-23.1%,-2.9%
CCc1nc(N)nc(N)c1-c1ccc2c(c1)nnn2C,19.9%,14.8%,9.05%,-9.75%,11.6%,17.9%
CC(=O)Nc1ccc(S(=O)(=O)Oc2noc3ccccc23)cc1,9.8%,3.45%,16.2%,11.1%,18.1%,23.1%
O=[N+]([O-])c1ccc2oc(=Nc3ccccc3)c(Nc3ccccc3)nc2c1,-21.4%,11.4%,-18.6%,15.9%,6.75%,6.25%
COC(=O)C(C(Br)C(=O)c1ccccc1)C(c1ccccc1)[N+](=O)[O-] (stereo unspecified),68.7%,85.3% (active),54.1%,2.3%,85.9% (active),94.5% (active)
CC1(C)COC(C)(Cc2ccccc2)OC1,-5.9%,3.55%,-15.7%,-65.3%,-22.1%,-11.7%
CCC(=O)[C@@]1(OC(C)=O)CC[C@H]2[C@@H]3CCC4=CC(=O)CC[C@]4(C)[C@H]3CC[C@@]21C,28.1%,17.5%,30.9%,36.7%,26.9%,16%
NC(=O)CC(N)C(=O)OCc1ccc([N+](=O)[O-])cc1 (stereo unspecified),-12.7%,0%,-3.45%,-11.2%,-5.95%,-11.3%
NC1=C(O)C(=O)C(c2ccc(C3OC(N)=C(O)C3=O)cc2)O1 (stereo unspecified),-8.15%,-17.6%,-18.6%,-0.3%,-27.6%,-3.5%
O=C(N/N=C/c1ccc(Cl)cc1Cl)c1cccc([N+](=O)[O-])c1,0.65%,-8.7%,32.5%,-6.95%,2.3%,24.4%
CCCCOC(=O)NC(Nc1ccc(S(=O)(=O)Nc2ccc(OC)nn2)cc1)(C(F)(F)F)C(F)(F)F,-8.25%,-1.5%,-10.1%,5%,-9.55%,2.95%
CC(=O)/C=C\c1cc(C)ccc1O,27.3%,22.1%,9.3%,-35.7%,8.25%,12.6%
O=C1C(=Cc2ccc(Cl)c(Cl)c2)C([O-])=C([P+](c2ccccc2)(c2ccccc2)c2ccccc2)C([O-])=C1[P+](c1ccccc1)(c1ccccc1)c1ccccc1,-4.6%,-44.6%,-7.05%,5.15%,-21.9%,-19.6%
CC1=NN(C(=O)Nc2ccccc2)C(=O)C2CCC(=O)N12 (stereo unspecified),-6.3%,-4.55%,-3.55%,3.85%,-1%,-8.1%
O=C(O)/C=C\C(=O)Nc1ccccn1,-30.6%,-43.8%,-52.7%,-2.65%,-44.9%,-21.4%
CCOC(CN(N=O)c1ccccc1C(C)C)OCC,-3.95%,8.9%,7%,-21.9%,3.55%,-4.25%
CCCCCCCCCCCCCCCCCC(=O)N/N=C/c1ccccc1OC,7.05%,11.9%,9.25%,-1.6%,-2.05%,28.1%
Cc1ccsc1/C=N/Nc1cc(C)c2ccccc2n1,41.4%,-6.25%,40%,35.8%,26.6%,16.2%
c1ccc(-c2ccc3c4ccccc4ccn23)cc1,9.2%,-4.1%,8.9%,17.7%,12.7%,23.9%
C=CC(=O)OCCCCCCCCCC,47.8%,5.6%,28.8%,-0.7%,13.8%,42.1%
